Data: PubChem BioAssay AID1159580 (chemical genetic matrix, 2015)
Values joined by “and” are separate entries in the source; they are usually repeats but may differ in a detail not shown here. Equal entries are not always repeated. Hit rate of the full screen: of about 5,500 compounds, about 2,000 (36%) were called active. Inconclusive results (about 18%) are left out. Rule as the data show it: active = normalized growth mostly below about 0.91 (no sharp cut-off); inconclusive = no clear call, values can overlap the other calls; inactive = mostly above about 0.92. This is one part of the list.

Experiment: chemical genetic growth profiling, strain panel (AID 1159580);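 also: tested at 20 µM; growth read once vehicle control cultures reached saturation at 30 °C; 1 = growth at the plate median or of vehicle wells; lower values mean less growth of the strain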
Settings: growth OD
[1] = S. cerevisiae deletion strains, locus YAL040C, strain CLN3, hits give low values
[2] = S. cerevisiae deletion strains, locus YER002W, strain NOP16, hits give low values
[3] = S. cerevisiae deletion strains, locus YMR307W, strain GAS1, hits give low values
[4] = S. cerevisiae deletion strains, locus YNL175C, strain NOP13, hits give low values
[5] = S. cerevisiae deletion strains, locus YNL197C, strain WHI3, hits give low values
[6] = S. cerevisiae deletion strains, locus YNL224C, strain SQS1, hits give low values
[7] = S. cerevisiae deletion strains, locus YNL322C, strain KRE1, hits give low values
[8] = S. cerevisiae deletion strains, locus YOR083W, strain WHI5 (second series), hits give low values
[9] = S. cerevisiae deletion strains, locus YPL241C, strain CIN2, hits give low values

Measured: normalized growth

COc1ccc(NC(=O)c2ccc(-c3ccc(-c4noc(C)n4)cc3C)cc2)cc1N1CCN(C)CC1
inactive: [1] 1.05 | S. cerevisiae deletion strains, locus YCL061C, strain MRC1 (second series), hits give low values 0.982 | S. cerevisiae deletion strains, locus YDR363W, strain ESC2, hits give low values 0.959 | [2] 1.01 | S. cerevisiae deletion strains, locus YJR075W, strain HOC1, hits give low values 0.974 | [3] 0.933 | S. cerevisiae deletion strains, locus YNL153C, strain GIM3, hits give low values 0.946 | [4] 1.02 | [5] 1.04 | [6] 1.01 | [7] 0.965 | [8] 0.939 | [9] 0.994

CC(=O)NCCc1c[nH]c2ccc(O)cc12
inactive: [1] 1 | S. cerevisiae deletion strains, locus YBR021W, strain FUR4, hits give low values 1.03 | S. cerevisiae deletion strains, locus YBR229C, strain ROT2, hits give low values 0.96 | S. cerevisiae deletion strains, locus YCL029C, strain bik1, hits give low values 0.98 | S. cerevisiae deletion strains, locus YDL035C, strain GPR1, hits give low values 1.01 | S. cerevisiae deletion strains, locus YDL074C, strain BRE1, hits give low values 0.953 | S. cerevisiae deletion strains, locus YDL101C, strain DUN1, hits give low values 0.977 | S. cerevisiae deletion strains, locus YDL134C, strain PPH21, hits give low values 0.993 | S. cerevisiae deletion strains, locus YDL185W, strain tfp1, hits give low values 0.983 | S. cerevisiae deletion strains, locus YDL192W, strain arf1, hits give low values 0.982 | S. cerevisiae deletion strains, locus YDR101C, strain arx1, hits give low values 0.929 | S. cerevisiae deletion strains, locus YDR150W, strain NUM1, hits give low values 1.01 | S. cerevisiae deletion strains, locus YDR162C, strain NBP2, hits give low values 0.999 | S. cerevisiae deletion strains, locus YDR318W, strain mcm21, hits give low values 0.992 | S. cerevisiae deletion strains, locus YDR388W, hits give low values 0.991 | S. cerevisiae deletion strains, locus YDR502C, strain sam2, hits give low values 0.985 | S. cerevisiae deletion strains, locus YEL061C, strain CIN8, hits give low values 0.984 | [2] 0.993 | S. cerevisiae deletion strains, locus YER110C, hits give low values 0.986 | S. cerevisiae deletion strains, locus YER155C, strain BEM2, hits give low values 0.998 | S. cerevisiae deletion strains, locus YER167W, strain BCK2, hits give low values 0.992 | S. cerevisiae deletion strains, locus YGL078C, strain dbp3, hits give low values 0.999 | S. cerevisiae deletion strains, locus YGL086W, strain mad1, hits give low values 0.962 | S. cerevisiae deletion strains, locus YGL248W, strain PDE1, hits give low values 0.98 | S. cerevisiae deletion strains, locus YGR078C, strain PAC10, hits give low values 1.01 | S. cerevisiae deletion strains, locus YGR135W, strain pre9, hits give low values 1.06 | S. cerevisiae deletion strains, locus YGR252W, strain gcn5, hits give low values 1.05 | S. cerevisiae deletion strains, locus YHR030C, strain SLT2, hits give low values 0.997 | S. cerevisiae deletion strains, locus YHR079C, strain IRE1 (second series), hits give low values 0.992 | S. cerevisiae deletion strains, locus YHR094C, strain hxt1, hits give low values 0.991 | S. cerevisiae deletion strains, locus YHR129C, strain ARP1, hits give low values 0.993 | S. cerevisiae deletion strains, locus YHR200W, strain rpn10, hits give low values 0.989 | S. cerevisiae deletion strains, locus YIL066C, strain RNR3, hits give low values 0.956 | S. cerevisiae deletion strains, locus YIL073C, strain SPO22, hits give low values 0.989 | S. cerevisiae deletion strains, locus YIL125W, strain kgd1, hits give low values 0.988 | S. cerevisiae deletion strains, locus YIR030C, strain dcg1, hits give low values 0.997 | S. cerevisiae deletion strains, locus YJL095W, strain BCK1, hits give low values 0.982 | S. cerevisiae deletion strains, locus YJL134W, strain LCB3, hits give low values 0.992 | S. cerevisiae deletion strains, locus YJL168C, strain set2, hits give low values 0.995 | S. cerevisiae deletion strains, locus YJL187C, strain SWE1 (second series), hits give low values 0.95 | S. cerevisiae deletion strains, locus YJR043C, strain POL32, hits give low values 0.99 | S. cerevisiae deletion strains, locus YKL009W, strain mrt4, hits give low values 0.978 | S. cerevisiae deletion strains, locus YKL068W, hits give low values 0.986 | S. cerevisiae deletion strains, locus YKL085W, strain MDH1 (second series), hits give low values 0.982 | S. cerevisiae deletion strains, locus YKL085W, strain MDH1, hits give low values 0.982 | S. cerevisiae deletion strains, locus YKL190W, strain CNB1, hits give low values 0.993 | S. cerevisiae deletion strains, locus YKR001C, strain vps1, hits give low values 0.978 | S. cerevisiae deletion strains, locus YLR039C, strain RIC1, hits give low values 0.95 | S. cerevisiae deletion strains, locus YLR058C, strain SHM2, hits give low values 0.982 | S. cerevisiae deletion strains, locus YLR102C, strain apc9, hits give low values 0.999 | S. cerevisiae deletion strains, locus YLR262C, strain YPT6, hits give low values 0.967 | S. cerevisiae deletion strains, locus YLR268W, strain sec22, hits give low values 0.983 | S. cerevisiae deletion strains, locus YLR330W, strain CHS5, hits give low values 0.989 | S. cerevisiae deletion strains, locus YLR342W, strain FKS1 (second series), hits give low values 1.07 | S. cerevisiae deletion strains, locus YLR371W, strain rom2, hits give low values 1.02 | S. cerevisiae deletion strains, locus YLR418C, strain cdc73, hits give low values 1.05 | S. cerevisiae deletion strains, locus YML016C, strain PPZ1, hits give low values 0.992 | S. cerevisiae deletion strains, locus YML032C, strain rad52, hits give low values 0.978 | S. cerevisiae deletion strains, locus YML124C, strain tub3, hits give low values 0.995 | S. cerevisiae deletion strains, locus YMR078C, strain ctf18, hits give low values 0.99 | S. cerevisiae deletion strains, locus YMR223W, strain ubp8, hits give low values 1.03 | S. cerevisiae deletion strains, locus YMR263W, strain SAP30, hits give low values 1 and 0.976 | [3] 1.05 | S. cerevisiae deletion strains, locus YNL067W, strain RPL9B, hits give low values 0.959 | S. cerevisiae deletion strains, locus YNL128W, strain TEP1, hits give low values 1.01 | [4] 1.01 | [5] 1.01 | [6] 1.02 | S. cerevisiae deletion strains, locus YNL233W, strain BNI4, hits give low values 0.966 | S. cerevisiae deletion strains, locus YNL250W, strain rad50, hits give low values 0.967 | S. cerevisiae deletion strains, locus YNL271C, strain bni1, hits give low values 0.982 | S. cerevisiae deletion strains, locus YNL298W, strain CLA4, hits give low values 1 | S. cerevisiae deletion strains, locus YNL307C, strain MCK1, hits give low values 0.987 | [7] 1.02 and 0.994 | S. cerevisiae deletion strains, locus YNR052C, strain pop2, hits give low values 0.996 | S. cerevisiae deletion strains, locus YOL006C, strain TOP1, hits give low values 0.933 | S. cerevisiae deletion strains, locus YOL012C, strain htz1 1.04 | S. cerevisiae deletion strains, locus YOL147C, strain pex11, hits give low values 0.993 | S. cerevisiae deletion strains, locus YOR061W, strain CKA2, hits give low values 0.963 | S. cerevisiae deletion strains, locus YOR069W, strain VPS5, hits give low values 0.997 | [8] 1.01 | S. cerevisiae deletion strains, locus YOR136W, strain idh2, hits give low values 0.989 | S. cerevisiae deletion strains, locus YOR144C, strain elg1, hits give low values 0.994 | S. cerevisiae deletion strains, locus YOR184W, strain ser1, hits give low values 1 | S. cerevisiae deletion strains, locus YOR316C, strain cot1, hits give low values 0.986 | [9] 1.01 and 0.993 | S. cerevisiae deletion strains, locus YPR119W, strain clb2, hits give low values 0.988 | S. cerevisiae deletion strains, locus YPR141C, strain kar3, hits give low values 0.981 | S. cerevisiae deletion strains, locus YPR163C, strain tif3, hits give low values 0.986 | S. cerevisiae deletion strains, locus YPR167C, strain met16, hits give low values 0.992 | S. cerevisiae deletion strains, strain wtn01, hits give low values 1 | S. cerevisiae strains, strain wild type, hits give low values 0.987
